FadD28 binding: blocks FadD28 binding to the bisubstrate probe; fluorescence polarization; inhibition, % at 12.5 µM; 360,000 compounds, 0.22% hits; AID 588549; in the data active = inhibition above about 8.5%, passing the limit was not always enough; inconclusive = no clear call, values can overlap the other calls
TcdB GH inh: TcdB glycohydrolase inhibition; P18177; TcdB glycohydrolase enzymatic assay, plate reader; inhibition, % at 9.99 µM; 350,000 compounds, 0.24% hits; AID 652162; in the data active = inhibition above about 10%
Mtb BioA inh: BioA (M. tuberculosis) enzyme inhibition. purified M. tuberculosis BioA enzyme, plate reader. inhibition, % at 9.99 µM. 360,000 compounds, 0.096% hits; in the data active = inhibition above about 40%; inconclusive = no clear call, values can overlap the other calls
Yp Topo-I inh: blocks Yersinia pestis topoisomerase I activity. Y. pestis Topo-I cleavage product accumulation, plate reader. activity, % at 10 µM. 360,000 compounds, 0.064% hits; in the data active = activity above about 50%, passing the limit was not always enough; inconclusive = no clear call, values can overlap the other calls
* hit, by the source's call; ? = inconclusive; . = no result shown; ! = a repeat was not active. An excerpt weighted towards active compounds, which were near 0.47% of everything screened.

SMILES	FadD28 binding	TcdB GH inh	Mtb BioA inh	Yp Topo-I inh
COC(=O)c1ccc(OC(=O)CN2C(=O)c3ccccc3C2=O)cc1	-4	0	-1	0
CCOc1ccc(S(=O)(=O)N2CCNC(=O)C2)cc1	-2	1	0	0
N/C(=N\N=C\c1ccc(O)cc1)c1nonc1N	-2	28*	.	4
O=c1c(O)cccc2cc(O)c(O)c(O)c12	16*	-10	-4	-24
Cc1cccc(NC(=O)CN2C(=O)N/C(=C\c3ccccc3OCc3ccc(C(=O)O)cc3)C2=O)c1	42*	2	0	15
Cc1ccc2oc(C(=O)Nc3ccc(S(=O)(=O)Nc4onc(C)c4C)cc3)c(C)c2c1	-2	0	-2	12
CSCC[C@H](NC(=O)OC(C)(C)C)C(=O)N/N=C/c1c(C)[nH]c(=O)[nH]c1=O	-5	.	2	0
CSc1nsc2nc(=O)c(/C=C3\C=Nc4ccccc43)c(N)n12	14*	-1	-1	-8
Oc1ccc(-c2nccs2)cc1	2	21*	-1	-9
O=C(O)C1Nc2c(O)cc(Cl)c([N+](=O)[O-])c2C2C=CCC12 (configuration not stated)	59*	-1	.	-45
COC(=O)COc1ccc(Cl)cc1C1Nc2ccccc2C(=O)N1c1ccc(OC)cc1 (configuration not stated)	23*	0	2	6
O=C(NCc1ccncc1)c1ccc(Cl)c(S(=O)(=O)N2CCCCC2)c1	0	1	.	-6
O=C(Nc1cccnc1)c1ccccc1Oc1ccccc1	-1	.	4	1
CC1Oc2cc3c(-c4c(O)cc(O)c5c(O)c6c(cc45)OC(C)C(C)C6=O)c(O)cc(O)c3c(O)c2C(=O)C1C (configuration not stated)	31*	.	0	-52
Cc1[nH]ccc2c1[nH]c1cc(=O)ccc12	0	10*	-1	-12
O=C1NN(c2ccc(Br)cc2)C(=O)/C1=C\c1ccc(O)cc1O	16*	-1	3	-13
CCN(CC(=O)Nc1ccc(NC(C)=O)cc1)C(=O)c1ccccc1Sc1ccccc1C#N	.	-1	1	-4
O=C(CN1C(=O)N/C(=C\c2ccccc2OCc2ccc(C(=O)O)cc2)C1=O)Nc1ccc(F)cc1	1	-1	0	6
CCNC(=O)C[C@@H]1CC[C@H]2[C@H](COc3ccc(NC(C)=O)cc3C(=O)N2C)O1	.	10*	-1	.
O=C(NCC1(c2ccccc2)CCCC1)C1(c2ccccc2)CCCC1	-3	.	.	68*
CCOc1cc(/C=C2/NC(=O)N(CC(=O)Nc3cccc(C)c3)C2=O)ccc1O	16*	.	-1	-15
Cc1cc(C)cc(OCC(=O)Nc2ccc(F)cc2)c1	-1	.	-3	3
CC(C)N1CCc2c(sc(NC(=O)c3cc4cc([N+](=O)[O-])ccc4s3)c2C(N)=O)C1	14*	2	0	-25
COc1cc(/C=C2\SC(=Nc3ccccc3)NC2=O)cc(Cl)c1O	6	-24	-13	-13
COc1ccc(/C=C/C(=O)N(C)CC(=O)Nc2cccc(F)c2)cc1S(=O)(=O)N1CCCCC1	0	1	1	10
SMILES	FadD28 binding	TcdB GH inh	Mtb BioA inh	Yp Topo-I inh
CN(C)CCNc1ccc(CO)c2sc3ccc(O)cc3c(=O)c12	-1	25*	.	-12
COc1ccc(NC(=O)Nc2ccc3c(c2)C(=O)N([C@H](C)CO)C[C@H](C)[C@@H](CN(C)Cc2ccc(Cl)c(Cl)c2)O3)cc1	.	0	-1	.
Cn1c(CNC(=O)OC(C)(C)C)nnc1SCC(=O)N1CCOCC1	-3	1	.	3
O=[N+]([O-])c1cc(Cl)cc(/C=N/NC(=S)Nc2ccc(S(=O)(=O)N3CCOCC3)cc2)c1O	18*	2	5	-10
Cc1cccc(C)c1OCC(O)Cn1ccnc1C (configuration not stated)	-1	1	0	-10
Cn1c(=O)[nH]c(=O)c2c1[nH]c(=S)n2CCCc1ccccc1	0	12*	-2	2
COC(=O)c1ccc(C2C(Oc3ccc(OC)cc3)C(=O)N2CCc2ccc(F)cc2)cc1 (configuration not stated)	0	.	.	67*
CCC(C)/C=C(C)/C=C/C1=CC2=C(Cl)C(=O)C(C)(OC(C)=O)C(=O)C2=CO1 (configuration not stated)	?	.	3	24
O=C(NC(=S)Nc1ccc(N2CCOCC2)cc1)c1ccccc1	-1	23*	2	0
COc1cc(/C=C2\SC(=Nc3ccc(Cl)c(C(=O)O)c3)NC2=O)c(Br)c(Br)c1O	15*	0	-12	-10
CCC(C(=O)NC1CCCCC1)n1c(SCc2ccccc2F)nc2ccncc21 (configuration not stated)	9.3*	4	2	25
CC(=O)Nc1nc(C)c(CCC2OCCO2)c(=O)[nH]1	0	0	.	-3
C[C@@H]1CN([C@@H](C)CO)C(=O)c2cc(-c3cncnc3)cnc2O[C@H]1CN(C)C(=O)CN1CCOCC1	.	-4	-1	.
CN1CCN(C(CNC(=O)c2ccc(Br)o2)c2ccc(F)cc2)CC1 (configuration not stated)	-3	12*	0	-1
CCn1c(SCC(=O)c2cc(C)ccc2C)nc2cc(S(=O)(=O)N3CCOCC3)ccc21	-3	0	0	30
CC(=O)Nc1ccc(Nc2nc(-c3cc4ccccc4oc3=O)cs2)cc1	-1	0	-1	-2
CC1=CC(=O)C=CC1=Nc1ccc(N(C)C)cc1	-1	-6	.	.
CCCCCCC(=O)O	-2	-2	-1	1
Cc1nn(C)cc1-c1n[nH]c(=S)n1-c1ccc(F)cc1	1	10*	.	5
CCC(=O)N1CC[C@@H]2[C@@H](CO)N(C)c3ccc(-c4ccccc4)cc3[C@@H]21	.	21*	37	.
O=C(N[C@H]1CC[C@H](CCNC(=O)C2CCC2)O[C@H]1CO)c1ccccn1	.	-1	1	.
CCOC(=O)c1[nH]nc(-c2cc(CC)c(O)cc2O)c1-c1cscn1	-3	15*	-1	-3
O=C(O)c1ccc(-c2ccc(O)c(F)c2)cc1	-1	18*	-3	2
CCCc1cn(CC[C@H]2CC[C@@H](NC(=O)C3CC3)[C@H](CO)O2)nn1	.	0	-1	.
Cc1ccc(S(=O)(=O)Oc2cccc(/C=N/Nc3ccc(C(=O)O)cc3)c2)cc1	30*	11*	17	-4
Cc1ccc(-c2nnc3n2N=C(c2ccccc2Br)CS3)cc1	-8	.	2	59*
COc1ccc(CN2CCN(C(=O)C3CC(=O)N(C4CCCCCC4)C3)CC2)c(OC)c1OC (configuration not stated)	-1	.	-1	74*
CCOc1ccc(NS(=O)(=O)c2ccc(Cl)c(N=Nc3c(O)[nH]c(=S)[nH]c3=O)c2)cc1Br	15*	0	2	-18
O=C(O)CCCN1C(=O)/C(=C\C(Cl)=C\c2ccccc2)SC1=S	9.3*	1	1	5
O=C(CCCCn1c(=O)[nH]c2ccccc2c1=O)NC1CCN(Cc2ccccc2)CC1	-1	1	0	6
